Consider one compound from ChEMBL document CHEMBL2218924, “A broad activity screen in support of a chemogenomic map for kinase signalling research and drug discovery” (Biochem J, 2013).

In assay [1] the target is Tyrosine-protein kinase SYK (Homo sapiens) (UniProt P43405). Particulars: at 10 µM.
For assay [2], the target named is T1, Mitogen-activated protein kinase kinase kinase 7 (Homo sapiens) (UniProt O43318).
T1 sequence (whole entry): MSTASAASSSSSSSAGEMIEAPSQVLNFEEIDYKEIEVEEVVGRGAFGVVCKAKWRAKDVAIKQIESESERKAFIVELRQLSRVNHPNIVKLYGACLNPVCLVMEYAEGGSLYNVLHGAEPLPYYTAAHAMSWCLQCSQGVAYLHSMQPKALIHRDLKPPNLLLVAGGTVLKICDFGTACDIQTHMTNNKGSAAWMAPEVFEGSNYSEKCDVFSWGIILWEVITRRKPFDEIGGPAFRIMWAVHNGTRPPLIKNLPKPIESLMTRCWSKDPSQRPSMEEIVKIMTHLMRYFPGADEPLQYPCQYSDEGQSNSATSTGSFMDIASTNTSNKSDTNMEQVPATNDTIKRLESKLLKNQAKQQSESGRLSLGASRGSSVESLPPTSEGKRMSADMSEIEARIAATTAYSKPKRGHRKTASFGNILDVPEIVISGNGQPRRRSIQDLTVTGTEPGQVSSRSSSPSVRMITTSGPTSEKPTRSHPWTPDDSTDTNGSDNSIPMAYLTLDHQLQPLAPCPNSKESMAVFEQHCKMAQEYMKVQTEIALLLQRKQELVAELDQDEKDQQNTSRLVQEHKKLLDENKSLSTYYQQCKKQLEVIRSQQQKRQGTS
Particulars: at 1 µM.

Assay [3] addresses T1, Mitogen-activated protein kinase kinase kinase 7 (Homo sapiens). The note with it: at 10 µM.
The target in assay [4] is T2, Serine/threonine-protein kinase TAO1 (Homo sapiens) (UniProt Q7L7X3).
T2 sequence (whole entry): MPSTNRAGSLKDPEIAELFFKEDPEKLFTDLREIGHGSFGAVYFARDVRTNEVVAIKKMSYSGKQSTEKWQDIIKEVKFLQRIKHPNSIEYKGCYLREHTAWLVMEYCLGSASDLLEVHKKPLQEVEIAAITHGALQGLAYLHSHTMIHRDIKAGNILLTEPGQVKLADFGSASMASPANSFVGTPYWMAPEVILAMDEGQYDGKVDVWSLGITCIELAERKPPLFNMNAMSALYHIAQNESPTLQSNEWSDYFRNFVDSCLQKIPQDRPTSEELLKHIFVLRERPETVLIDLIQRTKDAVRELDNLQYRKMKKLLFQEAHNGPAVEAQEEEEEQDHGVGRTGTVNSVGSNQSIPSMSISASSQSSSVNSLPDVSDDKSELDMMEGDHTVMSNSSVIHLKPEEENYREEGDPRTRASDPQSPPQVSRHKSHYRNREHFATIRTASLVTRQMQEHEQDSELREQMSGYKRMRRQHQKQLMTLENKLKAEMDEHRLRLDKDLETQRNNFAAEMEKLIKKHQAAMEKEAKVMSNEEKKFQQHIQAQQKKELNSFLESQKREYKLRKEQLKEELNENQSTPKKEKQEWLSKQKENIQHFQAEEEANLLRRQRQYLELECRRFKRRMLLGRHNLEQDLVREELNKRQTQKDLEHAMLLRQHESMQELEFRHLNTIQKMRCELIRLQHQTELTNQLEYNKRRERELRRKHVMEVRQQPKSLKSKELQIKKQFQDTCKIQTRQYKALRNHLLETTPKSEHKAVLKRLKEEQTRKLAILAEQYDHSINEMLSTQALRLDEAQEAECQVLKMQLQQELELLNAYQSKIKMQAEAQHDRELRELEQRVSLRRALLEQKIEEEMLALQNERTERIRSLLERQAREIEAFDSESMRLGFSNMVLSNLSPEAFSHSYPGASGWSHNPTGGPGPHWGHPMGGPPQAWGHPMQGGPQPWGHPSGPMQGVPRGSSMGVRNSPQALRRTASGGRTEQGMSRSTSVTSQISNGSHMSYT
The note with it: at 1 µM.

The target of assay [5] is T2, Serine/threonine-protein kinase TAO1 (Homo sapiens). Particulars: at 10 µM.
The target of assay [6] is T3, Serine/threonine-protein kinase TAO2 (Homo sapiens) (UniProt Q9UL54).
T3 sequence (whole entry): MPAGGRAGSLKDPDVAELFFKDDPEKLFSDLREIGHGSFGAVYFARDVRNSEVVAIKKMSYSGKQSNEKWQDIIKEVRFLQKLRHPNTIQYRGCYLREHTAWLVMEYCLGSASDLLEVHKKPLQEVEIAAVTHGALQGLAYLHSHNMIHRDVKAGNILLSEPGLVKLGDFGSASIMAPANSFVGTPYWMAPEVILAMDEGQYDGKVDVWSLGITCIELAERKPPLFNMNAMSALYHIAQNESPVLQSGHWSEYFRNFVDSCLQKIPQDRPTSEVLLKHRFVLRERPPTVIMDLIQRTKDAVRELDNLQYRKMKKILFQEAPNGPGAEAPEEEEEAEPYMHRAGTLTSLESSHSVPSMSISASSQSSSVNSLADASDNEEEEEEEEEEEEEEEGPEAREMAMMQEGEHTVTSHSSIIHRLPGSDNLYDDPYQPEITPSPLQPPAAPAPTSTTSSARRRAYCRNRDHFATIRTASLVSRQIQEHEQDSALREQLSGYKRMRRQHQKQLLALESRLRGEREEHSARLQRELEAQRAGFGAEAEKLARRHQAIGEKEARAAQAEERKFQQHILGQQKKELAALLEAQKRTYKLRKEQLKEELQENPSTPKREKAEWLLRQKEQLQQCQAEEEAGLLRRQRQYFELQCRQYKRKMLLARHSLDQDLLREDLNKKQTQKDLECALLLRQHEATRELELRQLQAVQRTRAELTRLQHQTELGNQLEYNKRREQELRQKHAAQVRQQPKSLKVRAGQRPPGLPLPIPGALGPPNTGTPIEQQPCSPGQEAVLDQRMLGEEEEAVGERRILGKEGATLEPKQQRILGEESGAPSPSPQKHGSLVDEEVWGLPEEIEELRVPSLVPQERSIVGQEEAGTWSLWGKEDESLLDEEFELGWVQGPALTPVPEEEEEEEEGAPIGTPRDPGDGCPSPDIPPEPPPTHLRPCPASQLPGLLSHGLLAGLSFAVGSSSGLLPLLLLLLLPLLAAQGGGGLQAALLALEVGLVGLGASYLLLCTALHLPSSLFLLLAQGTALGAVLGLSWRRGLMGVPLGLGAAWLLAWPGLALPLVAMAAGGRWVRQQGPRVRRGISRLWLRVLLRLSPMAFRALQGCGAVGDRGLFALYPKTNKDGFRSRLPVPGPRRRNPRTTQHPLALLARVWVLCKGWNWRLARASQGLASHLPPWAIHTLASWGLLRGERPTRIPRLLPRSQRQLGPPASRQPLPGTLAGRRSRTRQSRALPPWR
The note with it: at 1 µM.

Assay [7] deals with T3, Serine/threonine-protein kinase TAO2 (Homo sapiens). The note with it: at 10 µM.
Assay [8] addresses T4, Serine/threonine-protein kinase TAO3 (Homo sapiens) (UniProt Q9H2K8).
T4 sequence (whole entry): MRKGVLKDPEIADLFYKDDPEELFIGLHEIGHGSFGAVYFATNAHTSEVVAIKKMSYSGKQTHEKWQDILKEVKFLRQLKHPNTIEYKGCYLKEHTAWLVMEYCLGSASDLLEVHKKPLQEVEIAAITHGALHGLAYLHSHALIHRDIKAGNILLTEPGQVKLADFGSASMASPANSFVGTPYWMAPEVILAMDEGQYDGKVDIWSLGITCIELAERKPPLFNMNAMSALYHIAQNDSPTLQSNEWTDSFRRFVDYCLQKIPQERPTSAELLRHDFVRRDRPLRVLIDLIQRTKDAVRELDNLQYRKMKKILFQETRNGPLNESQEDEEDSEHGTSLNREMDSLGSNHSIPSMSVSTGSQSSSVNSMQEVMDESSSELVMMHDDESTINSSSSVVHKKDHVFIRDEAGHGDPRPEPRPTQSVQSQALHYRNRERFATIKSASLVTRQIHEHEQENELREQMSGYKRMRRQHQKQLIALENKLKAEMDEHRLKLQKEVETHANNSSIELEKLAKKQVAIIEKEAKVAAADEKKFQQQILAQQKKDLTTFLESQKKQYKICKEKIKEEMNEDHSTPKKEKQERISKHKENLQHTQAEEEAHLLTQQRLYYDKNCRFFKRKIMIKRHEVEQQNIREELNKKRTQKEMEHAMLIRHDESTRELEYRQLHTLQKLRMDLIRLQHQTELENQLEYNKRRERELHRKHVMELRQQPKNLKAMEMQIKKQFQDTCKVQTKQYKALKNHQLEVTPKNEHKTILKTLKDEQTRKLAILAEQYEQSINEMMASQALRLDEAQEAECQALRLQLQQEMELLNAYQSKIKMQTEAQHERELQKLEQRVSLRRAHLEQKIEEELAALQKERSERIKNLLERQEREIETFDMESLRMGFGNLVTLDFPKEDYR
The note with it: at 1 µM.

Assay [9] addresses T4, Serine/threonine-protein kinase TAO3 (Homo sapiens). The note with it: at 10 µM.
In assay [10] the target is T5, Serine/threonine-protein kinase TBK1 (Homo sapiens) (UniProt Q9UHD2).
T5 sequence (whole entry): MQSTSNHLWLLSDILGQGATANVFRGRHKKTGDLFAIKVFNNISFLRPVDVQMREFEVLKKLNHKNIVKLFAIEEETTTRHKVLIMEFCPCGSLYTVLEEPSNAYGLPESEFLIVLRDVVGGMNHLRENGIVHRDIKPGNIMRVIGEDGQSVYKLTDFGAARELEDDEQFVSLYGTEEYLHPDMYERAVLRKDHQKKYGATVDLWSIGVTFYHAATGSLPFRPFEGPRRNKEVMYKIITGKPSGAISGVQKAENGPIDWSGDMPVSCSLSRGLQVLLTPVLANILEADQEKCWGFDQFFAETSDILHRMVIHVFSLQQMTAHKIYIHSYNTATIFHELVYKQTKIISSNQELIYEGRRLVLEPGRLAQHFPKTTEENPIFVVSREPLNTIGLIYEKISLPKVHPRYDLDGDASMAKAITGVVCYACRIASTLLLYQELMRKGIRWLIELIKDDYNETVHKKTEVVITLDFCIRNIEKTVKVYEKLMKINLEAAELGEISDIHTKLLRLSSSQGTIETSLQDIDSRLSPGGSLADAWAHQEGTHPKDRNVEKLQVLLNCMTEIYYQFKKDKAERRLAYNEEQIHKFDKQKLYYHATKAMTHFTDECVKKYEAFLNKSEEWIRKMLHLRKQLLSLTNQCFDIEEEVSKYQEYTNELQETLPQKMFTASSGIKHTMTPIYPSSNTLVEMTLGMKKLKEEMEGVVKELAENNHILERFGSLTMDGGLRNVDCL
The note with it: at 1 µM.

On to `Nc1ccc2ncnc(NCCc3ccc(Oc4ccccc4)cc3)c2c1`, for which the residual activity in assay [1] is 78%; in [2], 92%; in [3] it was 72%; in assay [4] it was 103%; in assay [5] it was 88%; in assay [6], 90%. The residual activity in [7] stood at 91%; in assay [8], 110%; in assay [9] it was 92%; in assay [10] it was 94%.
